Laboratory results reported in the supplement of paper PMC10849652.
Targets with a hit are over-represented here; the source holds about 8,800 in all. About 0.5% of all pairs of compound and target were hits. Unmarked numbers belong to inactive results.

Columns and labels:
Assay in all cases: log2 fold change, soluble protein after heating vs DMSO (PISA); higher = thermal stabilisation; K562 lysate, 10 uM; active = over 0.2 and 3.5 SD of the protein, either way, in both replicates (recomputed)
lapatinib = compound: CS(=O)(=O)CCNCc1ccc(-c2ccc3ncnc(Nc4ccc(OCc5cccc(F)c5)c(Cl)c4)c3c2)o1 [lapatinib]
Outline: (§1)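 K562 pellets were dounce-homogenised in PBS pH 7.4 containing 1 mM MgCl2, and the crude extract, at 1 mg/mL protein, was exposed to 10 μM compound for 30 min. Aliquots were heated for 3 min across 48°C-58°C, pooled, brought to 0.5% NP-40 at 4°C and spun at 21,000xg for 90 min, with the supernatant taken as soluble protein. TMTpro 16plex LC-MS/MS with equalised channel sums quantified that protein. Values are log-two fold changes in thermal stability relative to solvent controls, taken from duplicates.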

crizotinib = compound: C[C@@H](Oc1cc(-c2cnn(C3CCNCC3)c2)cnc1N)c1c(Cl)ccc(F)c1Cl [crizotinib]
Outline: as §1

[1] = compound: C[C@H](C1=CC=C(C=C1)C(=O)NC2=C3C=CNC3=NC=C2)N
Outline: as §1

duvelisib = compound: C[C@H](Nc1ncnc2nc[nH]c12)c1cc2cccc(Cl)c2c(=O)n1-c1ccccc1 [duvelisib]
Outline: as §1

gandotinib = compound: Cc1cc(Nc2cc(CN3CCOCC3)c3nc(C)c(Cc4ccc(Cl)cc4F)n3n2)n[nH]1 [gandotinib]
Outline: as §1

tozasertib = compound: Cc1cc(Nc2cc(N3CCN(C)CC3)nc(Sc3ccc(NC(=O)C4CC4)cc3)n2)n[nH]1 [tozasertib]
Outline: as §1

doramapimod = compound: Cc1ccc(-n2nc(C(C)(C)C)cc2NC(=O)Nc2ccc(OCCN3CCOCC3)c3ccccc23)cc1 [doramapimod]
Outline: as §1

[2] = compound: Cc1cccc(CC(=O)N2CCc3c2ccc(-c2cn(C)c4ncnc(N)c24)c3F)n1
Outline: as §1

dasatinib = compound: Cc1nc(Nc2ncc(C(=O)Nc3c(C)cccc3Cl)s2)cc(N2CCN(CCO)CC2)n1 [dasatinib]
Outline: as §1

[3] = compound: Cn1cc(-c2ccc3c(c2)CCN3C(=O)Cc2cccc(C(F)(F)F)c2)c2c(N)ncnc21
Outline: as §1

quisinostat = compound: Cn1cc(CNCC2CCN(c3ncc(C(=O)NO)cn3)CC2)c2ccccc21 [quisinostat]
Outline: as §1

[4] = compound: NC(=O)Nc1cc(-c2cccc(F)c2)sc1C(=O)N[C@H]1CCCNC1
Outline: as §1

[5] = compound: NC(=O)c1cnc(N[C@@H]2CCCC[C@@H]2N)nc1Nc1cccc(-n2nccn2)c1
Outline: as §1

[6] = compound: NC1(c2ccc(-c3nc4ccn5c(=O)[nH]nc5c4cc3-c3ccccc3)cc2)CCC1
Outline: as §1

pictilisib = compound: CS(=O)(=O)N1CCN(Cc2cc3nc(-c4cccc5[nH]ncc45)nc(N4CCOCC4)c3s2)CC1 [pictilisib]
Outline: as §1

bafetinib = compound: Cc1ccc(NC(=O)c2ccc(CN3CC[C@H](N(C)C)C3)c(C(F)(F)F)c2)cc1Nc1nccc(-c2cncnc2)n1 [bafetinib]
Outline: as §1

nilotinib = compound: Cc1cn(-c2cc(NC(=O)c3ccc(C)c(Nc4nccc(-c5cccnc5)n4)c3)cc(C(F)(F)F)c2)cn1 [nilotinib]
Outline: as §1

[7] = compound: Cc1nc(Nc2n[nH]c3c2CN(C(=O)N[C@H](CN(C)C)c2ccccc2)C3(C)C)c2sccc2n1
Outline: as §1

[8] = compound: Cc1ncc(-c2ccnc(Nc3ccc(S(C)(=O)=O)cc3)n2)n1C(C)C
Outline: as §1

tipifarnib = compound: Cn1cncc1[C@@](N)(c1ccc(Cl)cc1)c1ccc2c(c1)c(-c1cccc(Cl)c1)cc(=O)n2C [tipifarnib]
Outline: as §1

Target: DDAH1 (UniProt O94760)
UniProt O94760, sequence (O94760 whole entry, looked up): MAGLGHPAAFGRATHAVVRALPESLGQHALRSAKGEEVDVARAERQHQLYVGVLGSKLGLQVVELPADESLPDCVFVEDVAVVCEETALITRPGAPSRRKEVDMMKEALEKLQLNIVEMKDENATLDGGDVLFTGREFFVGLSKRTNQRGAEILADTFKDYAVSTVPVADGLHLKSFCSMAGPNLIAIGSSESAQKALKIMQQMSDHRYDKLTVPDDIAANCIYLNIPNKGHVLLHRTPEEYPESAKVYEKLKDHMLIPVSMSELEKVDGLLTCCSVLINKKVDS
- log2 fold change (lapatinib): 0.011
- log2 fold change (crizotinib): 0
- log2 fold change [1]: 0.059
- log2 fold change (duvelisib): 0.186
- log2 fold change (gandotinib): -0.039
- log2 fold change (tozasertib): -0.044
- log2 fold change (doramapimod): -0.058
- log2 fold change [2]: 0.196
- log2 fold change (dasatinib): -0.244
- log2 fold change [3]: 0.174
- log2 fold change (quisinostat): -0.013
- log2 fold change [4]: -0.003
- log2 fold change [5]: -0.034
- log2 fold change [6]: -0.016

Target: CSNK1A1 isoform 3 (UniProt P48729)
UniProt P48729, sequence (P48729 whole entry, looked up): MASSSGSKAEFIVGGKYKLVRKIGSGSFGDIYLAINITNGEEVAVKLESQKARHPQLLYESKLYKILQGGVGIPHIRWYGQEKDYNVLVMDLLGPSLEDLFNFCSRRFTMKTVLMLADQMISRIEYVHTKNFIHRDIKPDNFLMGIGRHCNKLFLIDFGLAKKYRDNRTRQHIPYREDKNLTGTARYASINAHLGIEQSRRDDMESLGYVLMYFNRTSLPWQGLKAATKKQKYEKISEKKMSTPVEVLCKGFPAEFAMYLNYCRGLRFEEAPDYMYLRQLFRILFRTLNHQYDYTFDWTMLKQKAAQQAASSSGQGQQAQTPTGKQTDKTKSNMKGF
- log2 fold change (duvelisib): -0.077
- log2 fold change (dasatinib): 0.048
- log2 fold change [3]: -0.183

Target: CPLX1 (UniProt O14810)
UniProt O14810, sequence (O14810 whole entry, looked up): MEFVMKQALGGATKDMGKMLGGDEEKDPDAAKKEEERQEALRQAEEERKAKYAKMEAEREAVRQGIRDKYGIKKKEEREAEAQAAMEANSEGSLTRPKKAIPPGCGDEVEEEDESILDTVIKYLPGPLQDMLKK
- log2 fold change (lapatinib): -0.095
- log2 fold change (duvelisib): -0.001
- log2 fold change (tozasertib): 0.167
- log2 fold change (dasatinib): 1.05 (active)
- log2 fold change [3]: -0.134
- log2 fold change [5]: 0.178

Target: CSAD isoform 3 (UniProt Q9Y600)
- log2 fold change (pictilisib): -0.123
- log2 fold change (crizotinib): -0.123
- log2 fold change (doramapimod): 0.035
- log2 fold change (bafetinib): 0.046
- log2 fold change (quisinostat): -0.035
- log2 fold change [4]: -0.001
- log2 fold change [6]: -0.153

Target: CNNM2 (UniProt Q9H8M5)
UniProt Q9H8M5, sequence (Q9H8M5 whole entry, looked up): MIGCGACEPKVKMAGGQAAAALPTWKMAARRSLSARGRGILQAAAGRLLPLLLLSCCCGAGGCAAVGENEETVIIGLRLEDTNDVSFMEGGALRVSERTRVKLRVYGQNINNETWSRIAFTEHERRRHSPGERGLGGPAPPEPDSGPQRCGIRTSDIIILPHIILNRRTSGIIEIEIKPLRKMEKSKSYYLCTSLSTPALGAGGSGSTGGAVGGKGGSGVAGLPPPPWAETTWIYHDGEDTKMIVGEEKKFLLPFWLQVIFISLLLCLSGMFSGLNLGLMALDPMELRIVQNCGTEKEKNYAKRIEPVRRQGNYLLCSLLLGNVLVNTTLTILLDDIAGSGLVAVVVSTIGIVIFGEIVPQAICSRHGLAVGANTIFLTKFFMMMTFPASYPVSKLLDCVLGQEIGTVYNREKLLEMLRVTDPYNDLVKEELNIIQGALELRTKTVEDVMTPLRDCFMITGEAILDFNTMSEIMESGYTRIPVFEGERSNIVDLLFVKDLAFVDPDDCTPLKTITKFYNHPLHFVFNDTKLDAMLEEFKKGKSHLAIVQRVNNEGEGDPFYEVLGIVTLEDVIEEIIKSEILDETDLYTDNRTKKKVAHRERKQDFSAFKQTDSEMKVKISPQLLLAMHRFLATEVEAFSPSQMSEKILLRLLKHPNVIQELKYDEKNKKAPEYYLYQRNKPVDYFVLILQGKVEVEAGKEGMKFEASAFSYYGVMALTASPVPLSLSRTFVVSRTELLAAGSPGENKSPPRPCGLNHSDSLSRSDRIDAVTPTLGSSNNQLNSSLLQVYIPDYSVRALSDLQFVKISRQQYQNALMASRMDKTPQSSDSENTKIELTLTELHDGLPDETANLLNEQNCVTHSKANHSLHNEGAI
- log2 fold change (lapatinib): 0.006
- log2 fold change (crizotinib): 0.021
- log2 fold change [1]: -0.039
- log2 fold change (duvelisib): 0.041
- log2 fold change (gandotinib): -0.064
- log2 fold change (tozasertib): -0.078
- log2 fold change (doramapimod): -0.026
- log2 fold change [2]: 0.036
- log2 fold change (dasatinib): -0.021
- log2 fold change [3]: -0.044
- log2 fold change (quisinostat): 0.217
- log2 fold change [4]: -0.077
- log2 fold change [5]: -0.001
- log2 fold change [6]: -0.006

Target: CIC (UniProt I3L1Q4)
- log2 fold change (pictilisib): 0.065
- log2 fold change (bafetinib): 0.021

Target: CLASP2 (UniProt O75122)
- log2 fold change (lapatinib): 0.003
- log2 fold change (crizotinib): 0.127
- log2 fold change [1]: -0.086
- log2 fold change (gandotinib): -0.031
- log2 fold change (tozasertib): 0.052
- log2 fold change (doramapimod): -0.001
- log2 fold change (bafetinib): -0.199
- log2 fold change [2]: 0.067
- log2 fold change (nilotinib): 0.013
- log2 fold change [7]: -0.14
- log2 fold change [8]: -0.061
- log2 fold change (quisinostat): -0.135
- log2 fold change (tipifarnib): -0.242
- log2 fold change [4]: -0.058
- log2 fold change [5]: 0.205

Target: COPS9 (UniProt Q8WXC6)
UniProt Q8WXC6, sequence (Q8WXC6 whole entry, looked up): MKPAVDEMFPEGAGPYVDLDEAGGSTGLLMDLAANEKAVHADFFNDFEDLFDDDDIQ
- log2 fold change (lapatinib): 0.148
- log2 fold change [5]: -0.074
- log2 fold change [6]: 0.214

Target: DESI2 (UniProt Q9BSY9)
UniProt Q9BSY9, sequence (Q9BSY9 whole entry, looked up): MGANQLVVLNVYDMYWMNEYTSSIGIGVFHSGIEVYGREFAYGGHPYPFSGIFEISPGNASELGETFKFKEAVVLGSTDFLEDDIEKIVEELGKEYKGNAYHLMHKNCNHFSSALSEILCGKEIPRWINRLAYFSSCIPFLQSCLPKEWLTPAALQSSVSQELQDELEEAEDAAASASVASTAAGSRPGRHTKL
- log2 fold change [1]: -0.095
- log2 fold change (gandotinib): -0.078
- log2 fold change (tozasertib): -0.095
- log2 fold change [2]: 0.316

Target: DDR1 isoform 5 (UniProt Q08345)
UniProt Q08345, sequence (Q08345 whole entry, looked up): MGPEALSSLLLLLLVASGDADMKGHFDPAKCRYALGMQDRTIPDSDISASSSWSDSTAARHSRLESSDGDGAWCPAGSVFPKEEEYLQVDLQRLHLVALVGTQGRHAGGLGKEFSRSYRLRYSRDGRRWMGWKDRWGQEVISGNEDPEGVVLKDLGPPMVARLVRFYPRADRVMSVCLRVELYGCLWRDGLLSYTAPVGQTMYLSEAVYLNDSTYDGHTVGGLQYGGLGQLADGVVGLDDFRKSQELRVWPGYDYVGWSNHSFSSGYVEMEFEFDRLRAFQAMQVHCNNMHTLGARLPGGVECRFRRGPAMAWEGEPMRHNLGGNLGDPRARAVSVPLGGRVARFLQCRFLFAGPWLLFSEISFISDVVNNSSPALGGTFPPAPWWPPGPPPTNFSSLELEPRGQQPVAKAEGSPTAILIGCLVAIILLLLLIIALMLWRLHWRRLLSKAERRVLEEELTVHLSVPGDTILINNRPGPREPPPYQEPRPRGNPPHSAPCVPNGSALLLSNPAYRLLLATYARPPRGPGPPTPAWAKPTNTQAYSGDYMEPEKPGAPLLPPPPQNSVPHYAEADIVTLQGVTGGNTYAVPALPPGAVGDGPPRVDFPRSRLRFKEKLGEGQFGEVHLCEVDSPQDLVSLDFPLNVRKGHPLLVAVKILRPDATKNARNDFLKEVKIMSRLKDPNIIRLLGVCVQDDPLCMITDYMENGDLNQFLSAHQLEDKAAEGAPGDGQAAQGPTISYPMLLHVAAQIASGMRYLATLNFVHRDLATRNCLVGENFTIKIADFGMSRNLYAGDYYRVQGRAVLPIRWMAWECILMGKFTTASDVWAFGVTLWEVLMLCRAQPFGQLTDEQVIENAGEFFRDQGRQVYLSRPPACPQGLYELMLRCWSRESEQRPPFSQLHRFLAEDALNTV
- log2 fold change (pictilisib): -0.075
- log2 fold change (crizotinib): -0.712 (active)
- log2 fold change [1]: 0.097
- log2 fold change (duvelisib): -0.051
- log2 fold change (gandotinib): -0.305
- log2 fold change (bafetinib): 0.101
- log2 fold change [2]: 0.007
- log2 fold change (nilotinib): 0.036
- log2 fold change [7]: 0.013
- log2 fold change (dasatinib): 0.083
- log2 fold change [8]: -0.216
- log2 fold change [3]: 0.103
- log2 fold change (quisinostat): 0.045
- log2 fold change (tipifarnib): -0.012
- log2 fold change [4]: -0.054

Target: CORO7 (UniProt P57737)
UniProt P57737, sequence (P57737 whole entry, looked up): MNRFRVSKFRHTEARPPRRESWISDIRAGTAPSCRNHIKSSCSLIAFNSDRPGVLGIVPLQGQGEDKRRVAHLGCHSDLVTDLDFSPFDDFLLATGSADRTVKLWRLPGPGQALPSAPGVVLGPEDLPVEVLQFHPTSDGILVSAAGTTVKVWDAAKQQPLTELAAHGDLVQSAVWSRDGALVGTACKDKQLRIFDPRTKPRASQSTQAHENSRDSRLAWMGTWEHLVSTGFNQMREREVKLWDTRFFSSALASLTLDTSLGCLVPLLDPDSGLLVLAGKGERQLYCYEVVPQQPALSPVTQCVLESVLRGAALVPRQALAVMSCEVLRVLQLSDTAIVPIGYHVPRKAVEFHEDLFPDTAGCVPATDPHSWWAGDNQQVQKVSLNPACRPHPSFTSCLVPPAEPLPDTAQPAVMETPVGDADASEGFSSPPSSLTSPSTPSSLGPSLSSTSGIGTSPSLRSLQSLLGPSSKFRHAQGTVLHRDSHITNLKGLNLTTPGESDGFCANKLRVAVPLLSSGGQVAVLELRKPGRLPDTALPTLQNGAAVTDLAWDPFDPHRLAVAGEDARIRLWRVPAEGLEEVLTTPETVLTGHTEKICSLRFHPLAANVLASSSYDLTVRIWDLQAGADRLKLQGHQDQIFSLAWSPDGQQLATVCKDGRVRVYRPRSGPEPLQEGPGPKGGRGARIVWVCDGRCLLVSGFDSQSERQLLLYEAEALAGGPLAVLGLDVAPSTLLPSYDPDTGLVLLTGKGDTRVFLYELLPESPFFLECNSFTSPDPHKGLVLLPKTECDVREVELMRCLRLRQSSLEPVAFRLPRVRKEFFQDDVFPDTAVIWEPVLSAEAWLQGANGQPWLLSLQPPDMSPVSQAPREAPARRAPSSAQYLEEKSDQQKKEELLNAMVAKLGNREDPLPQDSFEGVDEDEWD
- log2 fold change (crizotinib): -0.004
- log2 fold change [1]: -0.139
- log2 fold change (duvelisib): -0.084
- log2 fold change (gandotinib): 0
- log2 fold change (tozasertib): 0.092
- log2 fold change (doramapimod): 0.016
- log2 fold change [2]: -0.335
- log2 fold change (nilotinib): -0.102
- log2 fold change [7]: 0.136
- log2 fold change (dasatinib): 0.024
- log2 fold change [8]: -0.072
- log2 fold change [3]: 0.119
- log2 fold change (quisinostat): 0.171
- log2 fold change (tipifarnib): -0.051
- log2 fold change [4]: 0.088
- log2 fold change [6]: 0.183

Target: DAPK1 isoform 3 (UniProt P53355)
- log2 fold change (lapatinib): 0.042
- log2 fold change (crizotinib): 0.022
- log2 fold change [1]: 0.188
- log2 fold change (duvelisib): 0.042
- log2 fold change (gandotinib): 0.058
- log2 fold change (doramapimod): -0.141
- log2 fold change [2]: -0.383
- log2 fold change (nilotinib): -0.061
- log2 fold change [7]: 0.017
- log2 fold change (dasatinib): -0.052
- log2 fold change [8]: -0.146
- log2 fold change [3]: -0.049
- log2 fold change (quisinostat): -0.135
- log2 fold change (tipifarnib): 0.056
- log2 fold change [4]: 0.812 (active)
- log2 fold change [5]: -0.103
- log2 fold change [6]: -0.075

Target: DLGAP5 isoform 3 (UniProt Q15398)
- log2 fold change (pictilisib): 0.092
- log2 fold change [1]: -0.176
- log2 fold change (duvelisib): -0.098
- log2 fold change (gandotinib): 0.05
- log2 fold change (bafetinib): 0.031
- log2 fold change [2]: -0.505
- log2 fold change (dasatinib): 0.017
- log2 fold change [3]: 0.18

Target: COL12A1 (UniProt Q99715)
- log2 fold change (lapatinib): -0.117
- log2 fold change (crizotinib): -0.031
- log2 fold change (duvelisib): 0.086
- log2 fold change (tozasertib): -0.021
- log2 fold change (doramapimod): 0.88
- log2 fold change (dasatinib): -0.097
- log2 fold change [3]: 0.198
- log2 fold change (quisinostat): -0.056
- log2 fold change [4]: 0.166
- log2 fold change [5]: 0.827
- log2 fold change [6]: -0.154

Target: CNK3/IPCEF1 isoform 2 (UniProt G9CGD6)
UniProt G9CGD6, sequence (G9CGD6 whole entry, looked up): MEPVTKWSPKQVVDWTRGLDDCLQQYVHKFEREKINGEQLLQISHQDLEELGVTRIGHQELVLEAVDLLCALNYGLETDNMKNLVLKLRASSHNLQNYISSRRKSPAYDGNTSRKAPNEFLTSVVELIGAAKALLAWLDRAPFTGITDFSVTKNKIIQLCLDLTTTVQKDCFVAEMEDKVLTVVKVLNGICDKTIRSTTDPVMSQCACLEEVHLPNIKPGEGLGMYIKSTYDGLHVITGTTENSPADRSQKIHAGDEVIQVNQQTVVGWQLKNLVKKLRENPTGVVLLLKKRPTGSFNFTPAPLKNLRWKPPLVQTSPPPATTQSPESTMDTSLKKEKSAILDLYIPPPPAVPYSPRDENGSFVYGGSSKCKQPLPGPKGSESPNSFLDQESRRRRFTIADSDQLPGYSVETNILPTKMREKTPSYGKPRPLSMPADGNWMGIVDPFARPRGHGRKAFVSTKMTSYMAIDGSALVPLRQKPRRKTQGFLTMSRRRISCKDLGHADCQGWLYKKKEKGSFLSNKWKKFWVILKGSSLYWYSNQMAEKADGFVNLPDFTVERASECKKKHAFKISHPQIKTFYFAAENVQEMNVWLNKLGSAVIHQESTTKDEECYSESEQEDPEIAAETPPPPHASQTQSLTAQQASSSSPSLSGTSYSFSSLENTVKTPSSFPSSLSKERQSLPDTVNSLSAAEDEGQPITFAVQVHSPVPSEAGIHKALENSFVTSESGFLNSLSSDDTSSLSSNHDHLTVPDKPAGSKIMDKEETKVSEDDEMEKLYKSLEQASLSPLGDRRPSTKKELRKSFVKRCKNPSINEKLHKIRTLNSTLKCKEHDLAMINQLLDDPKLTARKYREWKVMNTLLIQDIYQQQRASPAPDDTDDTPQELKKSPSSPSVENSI
- log2 fold change [1]: -1.84 (active)
- log2 fold change (duvelisib): 0.129
- log2 fold change (gandotinib): 0.326
- log2 fold change (tozasertib): 0.105
- log2 fold change [2]: 0.4
- log2 fold change (dasatinib): -0.131
- log2 fold change [3]: 0.002
- log2 fold change [6]: 0.168

Target: CUX1 isoform 2 (UniProt Q13948)
- log2 fold change (lapatinib): -0.168
- log2 fold change (crizotinib): -0.073
- log2 fold change [1]: 0.104
- log2 fold change (duvelisib): 0.014
- log2 fold change (gandotinib): 0.041
- log2 fold change (tozasertib): 0.057
- log2 fold change (doramapimod): -0.12
- log2 fold change [2]: -0.089
- log2 fold change (dasatinib): 0.001
- log2 fold change [3]: 0.101
- log2 fold change (quisinostat): 0.072
- log2 fold change [4]: -0.026
- log2 fold change [5]: -0.073
- log2 fold change [6]: 0.012
